# SARS PLpro yeast: blocks SARS-CoV papain-like protease in a yeast assay | S. cerevisiae expressing SARS-CoV PLpro, growth rescue | Potency, µM (top dose mostly 32.9 µM), for the others: at the highest dose activity, positive = growth rescue, usual class: activators | actives 0.19% (n = 330,000) | AID 485353; calls by dose curve; also: potency is read from the fitted curve at half-maximal effect; 0% is about no effect; nearly all actives have a fitted effect of over 55% in size
# HCV inh: HCV inhibition; actives 3.4% (n = 340,000); AID 651820; Huh7.5.1 HCVcc-Cre infection, luciferase reporter, 44 h; Potency, µM (doses to about 41.8 µM), for the others: at the highest dose activity change, negative = inhibition, hits mostly inhibitors; also: potency is read from the fitted curve at half-maximal effect; % is scaled to controls: 0 for no effect and ±100 for the full control effect
#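 HCVcc-Cre virus at an moi near 0.5 was added right after compound to cells cultured 4 h from seeding (1,000 cells/well). Luciferase activity was determined 44 h later, 15 min after substrate addition at RT.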
# Pf growth 48h: P. falciparum growth inhibition at 48 hours (one generation); actives 5.9% (n = 310,000); Potency, µM (series often up to 28.7 µM), without a hit: at the highest dose activity change, negative = inhibition, hits mostly inhibitors; P. falciparum luciferase growth in erythrocytes, 48 h; also: potency is read from the fitted curve at half-maximal effect; % is scaled to controls: 0 for no effect and ±100 for the full control effect
#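 Erythrocytes infected with P. falciparum carrying an integrated firefly luciferase reporter (2% hematocrit, 0.1% parasitemia final) were exposed to compounds in RPMI 1640 with 0.5% Albumax at 37 C, 5% CO2. Growth inhibition was scored as reduced luminescence.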
# Pf growth 96h: inhibits malaria parasite growth, 96 h | P. falciparum luciferase reporter growth, 96 h | Potency, µM (highest dose often 28.7 µM), inactives show at the highest dose activity change, negative = inhibition, actives largely listed as inhibitors | actives 6.9% (n = 320,000) | AID 504834; also: potency is read from the fitted curve at half-maximal effect; % is scaled to controls: 0 for no effect and ±100 for the full control effect
#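 Infected RBCs, 2% Hct / 0.05% parasitemia final; luciferase-reporter P. falciparum; cpd 96 h, 37 C, 5% CO2; luciferase detection reagent; luminescence.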
# Sm TGR inh: inhibitors of Schistosoma mansoni thioredoxin glutathione reductase; Q962Y6; purified TGR, DTNB reduction, TNB absorbance 405 nm; Potency, µM (top dose mostly 114 µM), inactives show at the highest dose activity change, negative = inhibition, hits mostly inhibitors; actives 3% (n = 360,000); AID 485364; also: potency is read from the fitted curve at half-maximal effect; % is scaled to controls: 0 for no effect and ±100 for the full control effect; nearly all actives have a fitted effect of over 60% in size
#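 TGR 20 nM + NADPH 100 uM (dispensed conc.), cpd preinc 15 min RT; start with NADPH (500 uM addition) then DTNB (15 mM addition). Kinetic TNB absorbance, 405 nm filter. Four-parameter Hill fit across titration.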
# HCMV antiviral: human cytomegalovirus inhibition; HFF cells, HCMV-luciferase reporter, 72 h; stronger effect = lower value; activity change, negative = inhibition, % at 57.5 µM; actives 4.5% (n = 410,000); in the data active = activity change below about -60%; inconclusive = no clear call, values can overlap the other calls; inactive = above about -39%; also: % is scaled to controls: 0 for no effect and ±100 for the full control effect
#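 After 16 h attachment at 37C, HFF cells received test compound and HCMV-luciferase (1 PFU/cell); reporter luminescence read 72 h later, data normalized against buffer-only and known inhibitor Salinomycin.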
# Starred values were filed as active, the others as inactive; u = inconclusive; x = no result given; [ ] = another dose, or the depositor's remark. Shown are actives, neighbours in structure and some others; about 15% of the full set was active somewhere. Unless noted, calls follow the shape of the dose curve; as a rule, active = well fitted curve in the direction sought with a large enough effect; inconclusive = small, poorly fitted or top-dose-only effect, or another doubt; inactive = no such curve, though single readings can be large; an effect the other way counts as inactive or inconclusive.
SMILES,SARS PLpro yeast,HCV inh,Pf growth 48h,Pf growth 96h,Sm TGR inh,HCMV antiviral
O=[N+]([O-])c1ccc(OC2OCC(O)C(O)C2O)cc1 (stereo unspecified),x,x,x,x,x,-22
CC(=O)O[C@@H](Cc1ccc(O)cc1)C(=O)CC(C)C,x,x,x,x,x,7
Cc1ccccc1C(=O)NCCCNC(=O)c1ccccc1C,x,18%,x,x,x,11
O=C(/C=C/Nc1ccccc1C(=O)O)c1cccs1,15%,30%,60%,-30%,-4%,21
Cc1ccc(C)n1C1C(=O)N(Cc2ccc(C(C)C)cc2)c2c(F)cccc21 (stereo unspecified),x,x,x,x,x,-19
COc1cc(C(=O)NC2CC(C)CC(C)(C)C2)cc(OC)c1OC (stereo unspecified),x,x,x,x,x,-23
COc1cccc(CNC(=O)[C@H]2CCCN2C(=O)[C@H]2CCCN2C(=O)c2ccc(C)c(C)c2)c1,x,x,x,x,x,-27
O=C(NCc1nc2ccccc2[nH]1)C1=C[C@H](c2ccc(C(F)(F)F)cc2)C[C@H](OCCCCO)O1,x,-5%,x,x,x,-25
Cc1ccccc1CSCCNC(=O)c1ccccc1,2%,19%,12µM*,0%,-1%,-10
Cc1ccc(-n2c3c(c(=O)[nH]c2=O)C(NS(=O)(=O)c2ccc(Cl)cc2)(C(F)(F)F)C(=O)N3)cc1 (stereo unspecified),3%,7%,u,13µM*,5%,u
CC(C)CN(C(=O)Cn1c(C(F)(F)F)nc2ccccc21)c1c(N)n(Cc2ccccc2)c(=O)[nH]c1=O,x,-6%,x,x,x,0
Cc1cc(N2CCOCC2)nc2ccc(NC(=S)NCCC(C)C)cc12,-6%,10µM*,-100%,0%,-34%,-4
C[C@H](CO)N1C[C@H](C)[C@@H](CN(C)Cc2ccc(-c3ccccc3)cc2)Oc2c(NC(=O)c3ccncc3)cccc2C1=O,-2%,10µM*,x,x,x,-5
COc1ccc(CN(C)C(C)C(=O)Nc2ccc(S(=O)(=O)N3CCCCC3)cc2)c(OC)c1 (stereo unspecified),0%,u,x,x,x,20
CC(C)(C)c1ccc(NC(=O)c2c(F)cccc2Cl)cc1,-2%,u,u,9.3µM*,-6%,-36
CSc1ccc(CN2CCC(C)(Oc3ccc(F)cc3)C2)cc1 (stereo unspecified),x,x,x,x,x,5
CCOC(=O)N1CCN(C(=O)COC(=O)c2cc(Cl)c(O)c(Cl)c2)CC1,-1%,14%,u,-25%,3%,-73*
COc1ccc(CCN(Cc2cc3ccc(C)cc3n3nnnc23)C(C)=O)cc1OC,-4%,-9%,2%,3%,0%,-100*
Cc1ccc(C(=O)COc2nc(C)cc(C)c2C#N)cc1,-5%,-7%,-16%,u,10%,41
Cc1ccc(-c2ccc(=O)n(CC(=O)NC(C)c3ccccc3)n2)cc1 (stereo unspecified),x,x,x,x,13%,-9
COc1cc(OC)cc(-c2c(-c3cccs3)c3cc(-c4ccn[nH]4)ccc3n2C)c1,1%,u,4.7µM*,u,-24%,11
CC1CC(C)CN(C(=O)CSc2ncnc3sccc23)C1 (stereo unspecified),5%,0%,-13%,69%,-12%,u
O=C(NC(=S)Nc1ccc(N2CCOCC2)cc1)c1ccco1,-10%,18%,132%,44%,40µM*,33
O=[N+]([O-])c1ccc(C(O)CN2CCN(c3ccccc3)CC2)cc1 (stereo unspecified),3%,19%,u,u,12%,52

# Bioassay records deposited in PubChem by National Center for Advancing Translational Sciences (NCATS).
